Inconclusive results are not listed. Activity calls are given as the source filed them. Calls come from the whole dose curve; as a rule, active = well fitted curve in either direction with a large enough effect (not every such curve was filed as active); inconclusive = small, poorly fitted or top-dose-only effect, or another doubt; inactive = flat fitted curve, though single readings scatter.
Test: AP1 Signaling Pathway (AID 357);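 note: ME-180 reporter cells stimulated with EGF at its EC50 level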
Settings: ME-180 (cervical carcinoma) AP-1-bla reporter, EGF-induced, beta-lactamase ratio, 5 h; series mostly up to 17.2 µM
Description: NCGC Assay Overview: Activator protein-1 (AP-1), a transcription factor, plays an important role in tumor genesis by regulating genes involved in cell proliferation, differentiation, apoptosis, and angiogenesis. AP-1 activity is induced by a complex network of signaling pathways that involves extracellular signals, such as growth factors. The AP-1 protein complex formed from c-Fos and c-Jun binding to the AP-1 response element results in transcriptional activation of genes containing such elements within their promoter. Low molecular weight molecules have been discovered and developed to modulate various components of these signaling pathways, for example, MAP kinase inhibitors. However, many points of pathway modulation remain untested due to the lack of chemical probes making this signaling locus of general interest. Using a beta-lactamase reporter-gene under control of the AP-1 response element, a cell-based assay [CellSensor(TM) AP-1-bla ME-180 developed by Invitrogen Corp.] was used to measure EGF-induced signaling. Library compounds were measured for their ability to modulate positively or negatively the action of EC50 EGF on reporter gene activity. Compounds were screened in a titration series in 1536-well format. Positive and negative modulators were identified based on the AC50 values derived from the screening data.
NCGC Assay Protocol Summary: 2500 cells/5uL in Opti-MEM medium containing 0.5% dialyzed FBS, 0.1 mM NEAA, 1 mM sodium pyruvate and 10 mM HEPES was dispensed into 1536-well plates and cells were cultured at 37 degrees Celsius overnight. […] After centrifugation at 1000 rpm for 2 seconds the plates were incubated at 37 degrees Celsius for 5 hours. 1 uL of CCF4-dye mixture was added to each well. After incubated at room temperature for 2.5 hours the plates were measured on an EnVision plate reader at Excitation 405nm, Emission1=460nm and Emission 2=530nm. The %Activity was determined from the ratio of 460nm/530nm.

outcome, inactive:
CC(C)(C)NC(=O)[C@@H]1CC[C@@H]2[C@@H]3CC[C@@H]4NC(=O)C=C[C@@]4(C)[C@H]3CC[C@]21C
CC(C)(C)NC[C@H](O)COc1cccc2c1C[C@@H](O)[C@@H](O)C2
CC(=O)[C@H]1CC[C@@H]2[C@H]3CC=C4C[C@@H](O)CC[C@]4(C)[C@H]3CC[C@]12C
CO[C@@H]1C=CO[C@]2(C)Oc3c(C)c(O)c4c(O)c(c(C=NN5CCN(C)CC5)c(O)c4c3C2=O)NC(=O)C(C)=CC=C[C@H](C)[C@H](O)[C@H](C)[C@H](O)[C@H](C)[C@H](OC(C)=O)[C@H]1C
O=C(Nc1ccccc1)OC[C@H](CN1CCCCC1)OC(=O)Nc1ccccc1
CN=C(NC#N)NCCSC[C@H]1N=CN=C1C
C[C@@]12CCC(=O)C[C@@H]1CC(=O)[C@H]1[C@H]3CCC[C@]3(C)C(=O)C[C@@H]12 (tested in a mixture with another compound)
C[C@@H]1C[C@H](OC(=O)[C@@H](O)c2ccccc2)CC(C)(C)N1C
Nc1c(O)cccc1C(=O)C[C@@H](N)C(=O)O
CC(C)n1c(/C=C\[C@@H](O)C[C@@H](O)CC(=O)O)c(-c2ccc(F)cc2)c2ccccc21
C[C@H](CCC(=O)O)[C@H]1CC[C@@H]2[C@@H]3[C@@H](O)C[C@H]4C[C@@H](O)CC[C@@]4(C)[C@H]3CC[C@@]21C
COc1ccccc1OC[C@H](O)CO
CC(=O)O[C@H]1C[C@H]2CC[C@@H]3[C@@H](CC[C@]4(C)[C@H](OC(C)=O)[C@H]([N+]5(C)CCCCC5)C[C@@H]34)[C@]2(C)C[C@H]1[N+]1(C)CCCCC1
COc1cc(OC)c2c(c1Cl)O[C@@]1(C2=O)[C@H](C)CC(=O)C[C@@H]1OC
COc1c2c(nc3ccccc13)O[C@H]([C@@](C)(O)CO)C2
C#C[C@]1(O)CC[C@@H]2[C@H]3CCc4cc(OC)ccc4[C@@H]3CC[C@@]21C
CO[C@]1(NC(=O)C2SC(=C(C(N)=O)C(=O)O)S2)C(=O)N2C(C(=O)O)=C(CSc3nnnn3C)CS[C@H]21 (stereo not given in full)
COC(=O)[C@@H]1[C@@H]2C[C@H]3c4[nH]c5cc(OC)ccc5c4CCN3C[C@@H]2C[C@H](OC(=O)c2cc(OC)c(OC)c(OC)c2)[C@H]1OC
CC[C@]1(c2ccccc2)NC(=O)N(C)C1=O
C[N+]1(C)CC[C@@H](OC(=O)[C@@](O)(c2ccccc2)C2CCCC2)C1
COc1ccc([C@@H]2CC(=O)c3c(O)cc(O[C@H]4O[C@@H](CO[C@H]5O[C@@H](C)[C@@H](O)[C@@H](O)[C@@H]5O)[C@@H](O)[C@@H](O)[C@@H]4O)cc3O2)cc1O
CCc1c(C)[nH]c2c1C(=O)[C@H](CN1CCOCC1)CC2
C[C@H](NCCC(c1ccccc1)c1ccccc1)c1ccccc1
COC(=O)C1=C(C)NC(C)=C(C(=O)OC(C)C)[C@H]1c1cccc2nonc12
c1ccc2c(c1)CCC[C@@H]2C1=NCCN1
N[C@H](Cc1cc(I)c(Oc2ccc(O)c(I)c2)c(I)c1)C(=O)O
CCCCC[C@H](O)/C=C\[C@@H]1[C@H](O)CC(=O)[C@@H]1CCCCCCC(=O)O
NC[C@@H]1O[C@H](O[C@H]2[C@H](O)[C@H](O[C@@H]3O[C@H](CO)[C@@H](O)[C@H](N)[C@@H]3O)[C@@H](N)C[C@H]2N)[C@@H](O)[C@H](O)[C@@H]1O
C[C@@H](C(=O)O)c1ccc(C(=O)c2ccccc2)s1
CC(=O)CC(=O)[C@@]1(O)CC[C@@H]2[C@@H]3C=C(C)C4=CC(=O)CC[C@@H]4[C@H]3CC[C@]21C
CS(=O)(=O)Nc1cccc(-c2nc(Nc3ccc(F)cc3)c3ccccc3n2)c1
N[C@H](Cc1cc(I)c(Oc2cc(I)c(O)c(I)c2)c(I)c1)C(=O)O
OC[C@@H](O)CN1CCN(c2ccccc2)CC1
CC1(C)O[C@H]2C[C@@H]3[C@H]4CCC5=CC(=O)CC[C@@]5(C)[C@]4(F)[C@@H](O)C[C@@]3(C)[C@@]2(C(=O)CCl)O1
CC[C@H]1NC(=O)c2cc(S(N)(=O)=O)c(Cl)cc2N1
C[C@H]1CC[C@@H]2[C@@H](C)[C@H]3[C@H](C[C@H]4[C@@H]5CC=C6C[C@@H](O[C@]7(O[C@H]8O[C@@H](C)[C@@H](O)[C@@H](O)[C@@H]8O)C[C@@H](O[C@@H]8O[C@H](CO)[C@@H](O)[C@H](O)[C@@H]8O)[C@@H](O)[C@H](CO)O7)CC[C@]6(C)[C@H]5CC[C@@]34C)N2C1
C[N+]1(C)CCC[C@H]1C(=O)[O-]
Cc1nccn1C[C@@H]1CCc2c(c3ccccc3n2C)C1=O
NC[C@@H]1O[C@H](O[C@@H]2[C@H](O[C@@H]3O[C@H](CO)[C@@H](COC[C@H]4O[C@@H](CN)[C@@H](O)[C@@H](O)[C@@H]4N)[C@@H]3O)[C@@H](O)[C@@H](N)C[C@H]2N)[C@@H](N)[C@H](O)[C@@H]1O
O=C(N[C@@H](CO)[C@@H](O)c1ccc([N+](=O)[O-])cc1)C(Cl)Cl
